Source: PubChem BioAssay (NCATS)
Records with an inconclusive call do not appear. Calls of active or inactive are those of the source. Unless noted, the call rests on the fitted dose curve.

Key:
[1] = target: Cytochrome P450 3A4 (Homo sapiens) (UniProt P08684); test: qHTS Assay for Inhibitors and Substrates of Cytochrome P450 3A4 (AID 884; active means well fitted curve in the direction sought with a large enough effect; an effect the other way counts as inactive or inconclusive; further: nearly all actives have a fitted effect of over 50% in size; further: potency means the concentration at half of the fitted maximal effect)
Sequence of Cytochrome P450 3A4 (Homo sapiens) (P08684 whole entry, looked up): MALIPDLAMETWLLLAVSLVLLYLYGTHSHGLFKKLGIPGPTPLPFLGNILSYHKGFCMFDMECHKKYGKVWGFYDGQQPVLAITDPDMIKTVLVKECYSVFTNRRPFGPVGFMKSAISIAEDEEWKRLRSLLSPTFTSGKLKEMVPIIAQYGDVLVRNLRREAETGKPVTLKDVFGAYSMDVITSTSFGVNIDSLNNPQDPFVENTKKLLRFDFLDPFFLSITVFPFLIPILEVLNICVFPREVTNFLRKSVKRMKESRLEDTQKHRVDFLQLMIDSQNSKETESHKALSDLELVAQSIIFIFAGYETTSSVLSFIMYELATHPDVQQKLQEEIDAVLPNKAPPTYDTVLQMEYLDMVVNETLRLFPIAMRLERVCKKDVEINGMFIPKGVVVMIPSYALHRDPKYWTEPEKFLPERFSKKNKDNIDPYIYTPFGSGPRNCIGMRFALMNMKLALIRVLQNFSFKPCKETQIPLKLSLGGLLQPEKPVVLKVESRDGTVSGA
How it was run: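 Luminescent readout of luciferin produced by CYP3A4 (20 nM) dealkylation of Luciferin-PPXE, 25 uM (its KM). NADPH-driven reaction ran 60 min at RT after 10 min compound preincubation; data scaled to 57 uM ketoconazole as 100% inhibition.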

[2] = target: Cytochrome P450 3A4 (Homo sapiens) (UniProt P08684); test: qHTS Assay for Activators of Cytochrome P450 3A4 (AID 885; active means well fitted curve in the direction sought with a large enough effect; an effect the other way counts as inactive or inconclusive; further: nearly all actives have a fitted effect of over 65% in size)
How it was run: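 Luminescent readout of luciferin formed from 25 uM Luciferin-PPXE (KM level) by 20 nM CYP3A4 in 200 mM KPO4, with 60 min NADPH-driven reaction at room temperature after 10 min compound exposure. Ketoconazole (57 uM) defined 100% inhibition.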

[3] = MultiTox-Fluor Cytotoxicity Assay - LYMP1-003 - Dead Cells (AID 961; active means well fitted curve in the direction sought with a large enough effect; an effect the other way counts as inactive or inconclusive; further: nearly all actives have a fitted effect of over 70% in size)
How it was run: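 Dead-cell protease release, detected as bis-AAF-R110 fluorescence at 485/520 nm, was measured in LYMP1-003 cells after 16 h compound treatment at 37 C. AC50 values came from Hill-modeled qHTS curves normalized to DMSO (0%) and 15 uM tetraoctylammonium bromide (100%).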

[4] = target: Nuclear receptor ROR-gamma (Homo sapiens) (UniProt P51449); test: qHTS assay for small molecule antagonists of the retinoid-related orphan receptor gamma (ROR-gamma) signaling pathway (AID 651802; active means well fitted curve in the direction sought with a large enough effect; an effect the other way counts as inactive or inconclusive;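 further: CHO cells with doxycycline-induced ROR-gamma expression; series mostly up to about 92 µM; on the % scale 0 is the no-effect control and ±100 the full control effect; nearly all actives have a fitted effect of over 60% in size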)
Sequence of Nuclear receptor ROR-gamma (Homo sapiens) (P51449 whole entry, looked up): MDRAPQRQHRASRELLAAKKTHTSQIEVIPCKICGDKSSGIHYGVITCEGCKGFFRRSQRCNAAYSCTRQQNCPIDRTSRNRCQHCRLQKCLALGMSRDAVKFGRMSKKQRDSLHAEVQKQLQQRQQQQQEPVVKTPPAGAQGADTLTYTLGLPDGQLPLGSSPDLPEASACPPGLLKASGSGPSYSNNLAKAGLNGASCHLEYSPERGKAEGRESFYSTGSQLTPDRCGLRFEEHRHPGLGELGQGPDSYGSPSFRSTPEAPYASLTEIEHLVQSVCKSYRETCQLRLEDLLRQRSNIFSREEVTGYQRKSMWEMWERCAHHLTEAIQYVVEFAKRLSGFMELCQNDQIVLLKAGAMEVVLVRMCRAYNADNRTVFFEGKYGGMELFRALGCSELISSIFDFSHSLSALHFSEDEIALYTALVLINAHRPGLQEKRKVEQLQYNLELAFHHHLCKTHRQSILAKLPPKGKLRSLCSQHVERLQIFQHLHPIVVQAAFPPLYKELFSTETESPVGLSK
How it was run: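 Steps: cells dispensed; compound or DMSO transferred by pin tool; doxycycline added to induce the ROR response element-driven luciferase; plates held 16hr at 37C; ONE-Glo added and luminescence measured.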

[5] = qHTS assay for small molecule agonists of the antioxidant response element (ARE) signaling pathway measured by Nrf2-dependant transcriptional activity - cell viability counter screen (AID 720653; active means well fitted curve in the direction sought with a large enough effect in the repeat runs; an effect the other way counts as inactive or inconclusive; further: on the % scale 0 is the no-effect control and ±100 the full control effect); conditions: ARE-bla HepG2 viability, CellTiter-Glo ATP luminescence, 16 h; max response: hits give low values
How it was run: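 ARE-bla HepG2 cells treated with compounds for 16 h at 37C; this counter screen measures viability as intracellular ATP by CellTiter-Glo luminescence after 30 min at room temperature.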

[6] = qHTS for Inhibitors of the Functional Ribonucleoprotein Complex (vRNP) of Lassa (LASV) Arenavirus: LASV Primary Screen - GLuc reporter signal (AID 1347082; calls by dose curve; tested in HEK293 reporter line; further: series mostly up to about 57 µM; on the % scale 0 is the no-effect control and ±100 the full control effect; nearly all actives have a fitted effect of over 60% in size)
[7] = qHTS for Inhibitors of the Functional Ribonucleoprotein Complex (vRNP) of Lassa (LASV) Arenavirus: Viability assay - alamar blue signal for LASV Primary Screen (AID 1347083; calls by dose curve; tested in HEK293 reporter line; further: series mostly up to about 57 µM; on the % scale 0 is the no-effect control and ±100 the full control effect; nearly all actives have a fitted effect of over 80% in size)
[8] = qHTS for Inhibitors of the Functional Ribonucleoprotein Complex (vRNP) of Lymphocytic Choriomeningitis Arenaviruses (LCMV): Viability assay - alamar blue signal for LCMV Primary Screen (AID 1347085; calls by dose curve; tested in HEK293 reporter line; further: series mostly up to about 57 µM; on the % scale 0 is the no-effect control and ±100 the full control effect; nearly all actives have a fitted effect of over 80% in size)
[9] = target: Nucleoprotein (Lymphocytic choriomeningitis virus (strain Armstrong)) (UniProt P09992); test: qHTS for Inhibitors of the Functional Ribonucleoprotein Complex (vRNP) of Lymphocytic Choriomeningitis Arenaviruses (LCMV): LCMV Primary Screen - GLuc reporter signal (AID 1347086); further: series mostly up to about 57 µM; on the % scale 0 is the no-effect control and ±100 the full control effect; nearly all actives have a fitted effect of over 70% in size
Sequence of Nucleoprotein (Lymphocytic choriomeningitis virus (strain Armstrong)) (P09992 whole entry, looked up): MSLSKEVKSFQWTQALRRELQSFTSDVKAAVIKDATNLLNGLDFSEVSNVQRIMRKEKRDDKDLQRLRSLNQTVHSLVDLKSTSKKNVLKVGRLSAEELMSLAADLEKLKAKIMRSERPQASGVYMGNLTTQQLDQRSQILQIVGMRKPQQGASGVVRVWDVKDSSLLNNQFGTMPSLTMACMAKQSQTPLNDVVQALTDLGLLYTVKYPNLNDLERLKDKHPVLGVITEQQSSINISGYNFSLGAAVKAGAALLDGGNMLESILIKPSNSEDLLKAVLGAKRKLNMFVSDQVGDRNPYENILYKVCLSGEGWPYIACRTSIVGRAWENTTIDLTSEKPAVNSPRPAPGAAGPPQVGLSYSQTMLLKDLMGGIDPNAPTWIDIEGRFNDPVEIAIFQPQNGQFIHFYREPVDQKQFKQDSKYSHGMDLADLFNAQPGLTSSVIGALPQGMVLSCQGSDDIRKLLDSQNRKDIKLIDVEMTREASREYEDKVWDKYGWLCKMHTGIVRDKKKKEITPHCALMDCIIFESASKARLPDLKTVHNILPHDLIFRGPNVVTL

[10] = Validation screen for inhibitors of Lassa infection (AID 463096); further: potency means the concentration at half of the fitted maximal effect
[11] = target: M-phase phosphoprotein 8 (Homo sapiens) (UniProt Q99549); test: qHTS Validation Assay for Inhibitors for MPP8 Chromodomain Interactions with Methylated Histone Tails (AID 488949; active means well fitted curve in the direction sought with a large enough effect; an effect the other way counts as inactive or inconclusive;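 further: 50 nM MPP8 with 50 nM peptide preformed then compounds added for 30 min; AlphaScreen signal from MPP8 chromodomain bound to biotinylated H3K9me3 peptide; top concentration of the series differs between compounds; on the % scale 0 is the no-effect control and ±100 the full control effect; nearly all actives have a fitted effect of over 55% in size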)
Sequence of M-phase phosphoprotein 8 (Homo sapiens) (Q99549 whole entry, looked up): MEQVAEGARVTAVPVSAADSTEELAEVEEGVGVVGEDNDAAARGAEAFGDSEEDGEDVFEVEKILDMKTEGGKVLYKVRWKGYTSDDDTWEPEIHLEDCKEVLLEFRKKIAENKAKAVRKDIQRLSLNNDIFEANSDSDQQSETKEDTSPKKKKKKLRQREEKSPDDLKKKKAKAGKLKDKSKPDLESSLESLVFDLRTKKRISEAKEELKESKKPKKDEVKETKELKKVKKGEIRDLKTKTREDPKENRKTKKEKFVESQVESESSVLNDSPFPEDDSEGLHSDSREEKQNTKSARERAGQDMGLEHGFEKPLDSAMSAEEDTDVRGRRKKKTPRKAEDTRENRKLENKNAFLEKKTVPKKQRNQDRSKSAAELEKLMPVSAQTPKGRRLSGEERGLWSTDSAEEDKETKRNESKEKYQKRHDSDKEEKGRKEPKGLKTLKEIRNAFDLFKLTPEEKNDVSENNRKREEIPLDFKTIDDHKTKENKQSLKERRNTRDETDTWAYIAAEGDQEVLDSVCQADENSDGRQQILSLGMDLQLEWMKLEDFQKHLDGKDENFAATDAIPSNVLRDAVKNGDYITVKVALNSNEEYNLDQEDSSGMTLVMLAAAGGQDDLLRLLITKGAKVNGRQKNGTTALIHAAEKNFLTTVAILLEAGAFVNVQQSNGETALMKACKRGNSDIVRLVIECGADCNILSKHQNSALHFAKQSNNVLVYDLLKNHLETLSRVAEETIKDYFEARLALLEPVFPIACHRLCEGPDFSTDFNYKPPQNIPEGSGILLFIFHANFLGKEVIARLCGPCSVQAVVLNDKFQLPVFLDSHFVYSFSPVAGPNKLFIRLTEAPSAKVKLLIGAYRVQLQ
How it was run: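 50 nM MPP8 + 50 nM b-H3K9me3 peptide, PBS pH 7.4/0.01% Tween-20, 30 min RT; + cpd 30 min RT; + AlphaScreen donor/Ni-chelate acceptor beads 10 ug/mL final, 30 min dark; luminescence read.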

[12] = Inducers of the Endoplasmic Reticulum Stress Response (ERSR) in human glioma: Validation (AID 504836; active means well fitted curve in the direction sought with a large enough effect; an effect the other way counts as inactive or inconclusive; further: 0% is about no effect)
How it was run: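 Stably transfected U87-MG glioma cells carrying a GRP78-based luciferase sensor; 16 h compound incubation. Luminescence end-point read 10 min after Bright-Glo addition at room temperature.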

[13] = Cell Viability - LYMP1-003 - Assay at 40 hr (AID 964; active means well fitted curve in the direction sought with a large enough effect; an effect the other way counts as inactive or inconclusive; further: series mostly up to about 92 µM; on the % scale 0 is the no-effect control and ±100 the full control effect; nearly all actives have a fitted effect of over 60% in size)
How it was run: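 Luminescent ATP signal (CellTiter-Glo) served as the viability read-out after 40 hr compound treatment of human lymphoblastoid LYMP1-003 cells at 37 C. Decreases in ATP were fitted with the Hill equation to give AC50.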

[14] = Cell Viability - LYMP1-002 - Assay at 40 hr (AID 994; active means well fitted curve in the direction sought with a large enough effect; an effect the other way counts as inactive or inconclusive;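 further: 0% = DMSO only and full inhibition = 92 µM tetraoctylammonium bromide; nearly all actives have a fitted effect of over 60% in size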)
How it was run: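 Cells are plated at 2500 per well and rested 5 hr at 37 C. Compounds are added and incubated 40 hr at 37 C. CellTiter-Glo reagent is added for 30 min at room temperature before luminescence is read.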

[15] = target: Peroxisome proliferator-activated receptor delta (Homo sapiens) (UniProt Q03181); test: qHTS assay for small molecule agonists of peroxisome proliferator-activated receptor delta signaling (AID 588534);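 further: 0% = DMSO basal wells and 100% = positive control agonist at 10 µM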
Sequence of Peroxisome proliferator-activated receptor delta (Homo sapiens) (Q03181 whole entry, looked up): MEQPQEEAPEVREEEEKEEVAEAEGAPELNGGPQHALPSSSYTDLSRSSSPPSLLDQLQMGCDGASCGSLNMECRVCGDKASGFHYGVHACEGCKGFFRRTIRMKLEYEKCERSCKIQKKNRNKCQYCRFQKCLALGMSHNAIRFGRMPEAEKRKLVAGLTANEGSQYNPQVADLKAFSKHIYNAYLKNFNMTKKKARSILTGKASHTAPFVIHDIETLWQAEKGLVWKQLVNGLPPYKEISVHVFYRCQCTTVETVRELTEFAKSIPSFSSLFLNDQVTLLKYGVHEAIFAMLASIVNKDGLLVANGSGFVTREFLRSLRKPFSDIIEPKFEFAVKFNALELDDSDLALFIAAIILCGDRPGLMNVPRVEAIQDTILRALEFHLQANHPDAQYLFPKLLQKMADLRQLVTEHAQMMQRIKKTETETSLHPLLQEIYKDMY
How it was run: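 Agonist-mode qHTS; reporter cells, 5 hrs 37 C pre-incubation; compound titration, 18 hrs 37 C; CCF4 dye, 2 hrs RT; fluorescence read. EC50/efficacy via Hill fit.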

[16] = target: Alpha-galactosidase (Coffea arabica) (UniProt Q42656); test: Counterscreen for Glucocerebrosidase Inhibitors: qHTS Assay for Coffee Bean alpha-Galactosidase at pH 4.5 (AID 957; active means well fitted curve in the direction sought with a large enough effect; an effect the other way counts as inactive or inconclusive;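 further: series mostly up to about 77 µM; plate controls were enzyme alone for no effect and no enzyme for full effect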)
Sequence of Alpha-galactosidase (Coffea arabica) (Q42656 whole entry, looked up): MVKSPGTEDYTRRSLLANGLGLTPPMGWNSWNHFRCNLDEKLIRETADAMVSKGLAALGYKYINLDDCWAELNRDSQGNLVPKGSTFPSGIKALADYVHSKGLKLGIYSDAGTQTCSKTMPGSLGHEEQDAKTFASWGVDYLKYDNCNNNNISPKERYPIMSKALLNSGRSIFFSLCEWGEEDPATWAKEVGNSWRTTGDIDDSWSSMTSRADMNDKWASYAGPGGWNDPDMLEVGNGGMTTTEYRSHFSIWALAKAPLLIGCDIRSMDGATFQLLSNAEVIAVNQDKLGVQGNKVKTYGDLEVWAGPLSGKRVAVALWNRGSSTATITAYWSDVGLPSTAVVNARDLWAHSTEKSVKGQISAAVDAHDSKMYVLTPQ
How it was run: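 Enzyme is added first (2 nM final), then compounds titrated from 0.7 nM to 77 uM, then 80 uM 4-methylumbelliferyl alpha-D-galactopyranoside; after 20 min at room temperature a pH 10 NaOH/glycine stop precedes fluorescence reading at 365/440 nm.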

[17] = target: Alpha-galactosidase (Coffea arabica) (UniProt Q42656); test: Counterscreen for Glucocerebrosidase Inhibitors: qHTS Assay for Coffee Bean alpha-Galactosidase at pH 5.9 (AID 998; active means well fitted curve in the direction sought with a large enough effect; an effect the other way counts as inactive or inconclusive;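 further: plate controls were uninhibited enzyme for no effect and no-enzyme basal signal for full effect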)
How it was run: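 Enzyme 2 nM + cpd (0.7 nM–77 uM titration) + 4-MU-alpha-Gal 80 uM, pH 5.9 citrate/Tween-20, RT 20 min, NaOH/glycine stop pH 10, fluor 365/440. Normalized to no-enzyme and full-activity controls; Hill-fit AC50.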

COC1=CC(=O)OC(CCc2ccc3c(c2)OCO3)C1 (stereo unspecified)
inactive: Potency [2] | Potency [3] | Potency [4] | max response [5] -4.13% | Potency [6] | Potency [7] | Potency [8] | Potency [9]
active: Potency [1] 2 µM

CN1[C@@H](CC(=O)c2ccccc2)CCC[C@H]1C[C@H](O)c1ccccc1
inactive: Potency [10] | Potency [11] | outcome [12] | Potency [6] | Potency [7] | Potency [8] | Potency [9]

CC1C(=O)N(C)C(=O)c2nc[nH]c21 (stereo unspecified)
inactive: Potency [10] | Potency [6] | Potency [7] | Potency [8] | Potency [9]

C=C/C(C)=C/[C@@]1(C)SC(=O)C(C)=C1O
inactive: Potency [10] | Potency [6] | Potency [7] | Potency [8] | Potency [9]

CCCCCCCCCC[Si](C)(C)CCC(=O)NC(Cc1ccc(C)cc1)c1ccccc1 (stereo unspecified)
inactive: Potency [10] | outcome [12] | Potency [6] | Potency [7] | Potency [8] | Potency [9]

CCOC(=O)c1ccccc1N
inactive: Potency [1] | Potency [3] | Potency [13] | Potency [14] | Potency [15] | Potency [4] | max response [5] 3.82% | Potency [6] | Potency [7] | Potency [8] | Potency [9]

C=CCN1CCc2c(cc(O)c(O)c2Cl)C(c2ccccc2)C1 (stereo unspecified)
inactive: Potency [10] | outcome [12] | Potency [6] | Potency [7] | Potency [8] | Potency [9]

CN1C2CCC1CC(OC(c1ccccc1)c1ccccc1)C2 (stereo unspecified)
active: Potency [10] 10 µM
inactive: outcome [12] | Potency [6] | Potency [7] | Potency [8] | Potency [9]

Cn1c(=O)c2c(nc(/C=C/c3cccc(Cl)c3)n2C)n(C)c1=O
inactive: Potency [10] | outcome [12] | Potency [6] | Potency [7] | Potency [8] | Potency [9]

COc1ccc2c(c1)CCC1C2CC[C@@]2(C)C1CC[C@@H]2NCCCCCCN1C(=O)C=CC1=O (stereo partly specified)
inactive: Potency [10] | Potency [11] | outcome [12] | Potency [6] | Potency [7] | Potency [8] | Potency [9]

CN(C)CCC(c1ccc(Cl)cc1)c1ccccn1 (stereo unspecified)
inactive: Potency [10] | outcome [12] | Potency [6] | Potency [7] | Potency [8] | Potency [9]

C=C(C)C1CC=C(C(=O)O)CC1 (stereo unspecified)
inactive: Potency [10] | outcome [12] | Potency [6] | Potency [7] | Potency [8] | Potency [9]

Cc1ccccc1CNc1ncnc2c1ncn2C1OC(CO)C(O)C1O (stereo unspecified)
inactive: Potency [10] | outcome [12] | Potency [6] | Potency [7] | Potency [8] | Potency [9]

CC1=C(C(=O)O)N2C(=O)[C@@H](NC(=O)C(N)c3ccccc3)[C@H]2SC1 (stereo partly specified)
inactive: Potency [10] | outcome [12] | Potency [6] | Potency [7] | Potency [8] | Potency [9]

CC1=C(C(=O)O)N2C(=O)[C@@H](NC(=O)C(N)C3=CCC=CC3)[C@H]2SC1 (stereo partly specified)
inactive: Potency [10] | outcome [12] | Potency [6] | Potency [7] | Potency [8] | Potency [9]

OCC1O[C@H](O)C(Cl)C(O)C1O (stereo partly specified)
inactive: Potency [10] | outcome [12] | Potency [6] | Potency [7] | Potency [8] | Potency [9]

CCCCOc1cc(CC2CNC(=O)N2)ccc1OC (stereo unspecified)
inactive: Potency [10] | outcome [12] | Potency [6] | Potency [7] | Potency [8] | Potency [9]

CCCCS(=N)(=O)CC[C@H](N)C(=O)O (stereo partly specified)
inactive: Potency [10] | outcome [12] | Potency [6] | Potency [7] | Potency [8] | Potency [9]

CCCN(CCc1ccccc1)C1CCc2c(O)cccc2C1 (stereo unspecified)
inactive: Potency [10] | outcome [12] | Potency [6] | Potency [7] | Potency [8] | Potency [9]

NC1C=CC=C(C(=O)O)C1 (stereo unspecified)
inactive: Potency [10] | outcome [12] | Potency [6] | Potency [7] | Potency [8] | Potency [9]

COC(=O)[C@H]1[C@H]2C[C@H]3c4[nH]c5ccccc5c4CCN3C[C@H]2CC[C@@H]1O
inactive: Potency [10] | outcome [12] | Potency [6] | Potency [7] | Potency [8] | Potency [9]

CC1CCN=C(N)S1 (stereo unspecified)
inactive: Potency [10] | outcome [12] | Potency [6] | Potency [7] | Potency [8] | Potency [9]

CC1CCN(CC[C@H]2CCCN2S(=O)(=O)c2cccc(O)c2)CC1
inactive: Potency [10] | outcome [12] | Potency [6] | Potency [7] | Potency [8] | Potency [9]

O=C(O)CNC(=O)C(CS)Cc1ccccc1 (stereo unspecified)
inactive: Potency [10] | Potency [11] | Potency [6] | Potency [7] | Potency [8] | Potency [9]

CC(=O)C(C)=O
inactive: outcome [16] | outcome [17] | Potency [10] | outcome [12] | Potency [15] | Potency [6] | Potency [7] | Potency [8] | Potency [9]
